Among the data in ChEMBL document CHEMBL1961873, “Compounds: GSK PKIS; Assays: Nanosyn kinase panel” (2012) are inhibition values, retold here.

Each structure is given as a SMILES string.

In assay [1] the target is Mitogen-activated protein kinase kinase kinase kinase 4 (Homo sapiens) (UniProt O95819). As to conditions: at 1 µM.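 Further: reported figure is an averaged inhibition value.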
Assay [2] concerns the target Dual specificity mitogen-activated protein kinase kinase 1 (Homo sapiens) (UniProt Q02750). As to conditions: at 0.1 µM.
Assay [3] shares this target. To be noted: at 1 µM.
Assay [4] deals with Misshapen-like kinase 1 (Homo sapiens) (UniProt Q8N4C8). To be noted: at 0.1 µM.
For assay [5] the target is unchanged. As to conditions: at 1 µM.
For assay [6], the target named is T1, Serine/threonine-protein kinase 4 (Homo sapiens) (UniProt Q13043).
T1 sequence (whole entry): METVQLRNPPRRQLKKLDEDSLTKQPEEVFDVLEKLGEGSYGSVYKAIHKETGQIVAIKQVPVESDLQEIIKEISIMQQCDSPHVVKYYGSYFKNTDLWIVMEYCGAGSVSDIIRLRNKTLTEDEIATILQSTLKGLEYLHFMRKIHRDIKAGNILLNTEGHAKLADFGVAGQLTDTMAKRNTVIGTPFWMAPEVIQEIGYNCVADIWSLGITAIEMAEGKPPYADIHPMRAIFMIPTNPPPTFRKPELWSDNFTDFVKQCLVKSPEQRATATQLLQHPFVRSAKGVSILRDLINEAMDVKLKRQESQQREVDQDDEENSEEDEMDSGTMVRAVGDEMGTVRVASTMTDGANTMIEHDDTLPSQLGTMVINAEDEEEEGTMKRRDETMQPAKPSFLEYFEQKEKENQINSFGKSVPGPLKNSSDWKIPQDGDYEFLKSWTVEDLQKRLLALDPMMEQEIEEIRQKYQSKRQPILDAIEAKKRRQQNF
To be noted: at 0.1 µM.

The target of assay [7] is T1, Serine/threonine-protein kinase 4 (Homo sapiens). To be noted: at 1 µM.
Assay [8] concerns the target T2, Serine/threonine-protein kinase 3 (Homo sapiens) (UniProt Q13188).
T2 sequence (whole entry): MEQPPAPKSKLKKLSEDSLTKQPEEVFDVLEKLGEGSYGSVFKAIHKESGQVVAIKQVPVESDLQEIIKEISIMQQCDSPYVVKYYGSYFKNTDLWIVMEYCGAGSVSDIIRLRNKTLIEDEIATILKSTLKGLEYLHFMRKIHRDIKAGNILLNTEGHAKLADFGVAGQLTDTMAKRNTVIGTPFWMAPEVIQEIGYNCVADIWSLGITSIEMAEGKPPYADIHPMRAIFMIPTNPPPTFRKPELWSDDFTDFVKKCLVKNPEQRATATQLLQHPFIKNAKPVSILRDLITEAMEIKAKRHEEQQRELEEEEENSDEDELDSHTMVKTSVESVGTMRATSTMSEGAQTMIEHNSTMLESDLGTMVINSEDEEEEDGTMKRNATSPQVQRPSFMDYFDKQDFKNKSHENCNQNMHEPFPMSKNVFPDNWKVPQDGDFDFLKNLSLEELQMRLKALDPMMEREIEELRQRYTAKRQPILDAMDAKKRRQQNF
As to conditions: at 0.1 µM.

Assay [9] concerns the target T2, Serine/threonine-protein kinase 3 (Homo sapiens). To be noted: at 1 µM.
Assay [10] concerns the target Serine/threonine-protein kinase 26 (Homo sapiens) (UniProt Q9P289). As to conditions: at 0.1 µM.
Assay [11] shares this target. To be noted: at 1 µM.
In assay [12] the target is Serine/threonine-protein kinase PAK 1 (Homo sapiens) (UniProt Q13153). As to conditions: at 0.1 µM.
Chain of Serine/threonine-protein kinase PAK 1 (Homo sapiens) (Q13153 whole entry): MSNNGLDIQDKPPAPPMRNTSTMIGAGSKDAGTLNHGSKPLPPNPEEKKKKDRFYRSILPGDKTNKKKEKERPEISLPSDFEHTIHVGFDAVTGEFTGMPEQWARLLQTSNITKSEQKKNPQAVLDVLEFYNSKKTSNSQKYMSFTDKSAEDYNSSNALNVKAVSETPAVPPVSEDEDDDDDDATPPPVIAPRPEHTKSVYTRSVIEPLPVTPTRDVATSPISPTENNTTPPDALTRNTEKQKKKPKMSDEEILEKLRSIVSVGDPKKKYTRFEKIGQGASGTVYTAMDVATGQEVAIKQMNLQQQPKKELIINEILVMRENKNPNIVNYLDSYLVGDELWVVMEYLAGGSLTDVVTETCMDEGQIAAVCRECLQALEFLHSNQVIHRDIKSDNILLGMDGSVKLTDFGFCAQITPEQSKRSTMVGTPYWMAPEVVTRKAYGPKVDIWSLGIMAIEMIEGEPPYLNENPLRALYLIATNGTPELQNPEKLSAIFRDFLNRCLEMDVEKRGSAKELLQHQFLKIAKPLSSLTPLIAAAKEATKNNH
For assay [13] the target is unchanged. As to conditions: at 1 µM.
Assay [14] has as its target Serine/threonine-protein kinase PAK 2 (Homo sapiens) (UniProt Q13177). To be noted: at 0.1 µM.
For assay [15] the target is unchanged. To be noted: at 1 µM.
Assay [16] concerns the target Serine/threonine-protein kinase PAK 3 (Homo sapiens) (UniProt O75914). As to conditions: at 0.1 µM.
The target is the same in assay [17]. As to conditions: at 1 µM.
The target of assay [18] is Serine/threonine-protein kinase PAK 5 (Homo sapiens) (UniProt Q9P286). To be noted: at 0.1 µM.
Chain of Serine/threonine-protein kinase PAK 5 (Homo sapiens) (Q9P286 whole entry, looked up): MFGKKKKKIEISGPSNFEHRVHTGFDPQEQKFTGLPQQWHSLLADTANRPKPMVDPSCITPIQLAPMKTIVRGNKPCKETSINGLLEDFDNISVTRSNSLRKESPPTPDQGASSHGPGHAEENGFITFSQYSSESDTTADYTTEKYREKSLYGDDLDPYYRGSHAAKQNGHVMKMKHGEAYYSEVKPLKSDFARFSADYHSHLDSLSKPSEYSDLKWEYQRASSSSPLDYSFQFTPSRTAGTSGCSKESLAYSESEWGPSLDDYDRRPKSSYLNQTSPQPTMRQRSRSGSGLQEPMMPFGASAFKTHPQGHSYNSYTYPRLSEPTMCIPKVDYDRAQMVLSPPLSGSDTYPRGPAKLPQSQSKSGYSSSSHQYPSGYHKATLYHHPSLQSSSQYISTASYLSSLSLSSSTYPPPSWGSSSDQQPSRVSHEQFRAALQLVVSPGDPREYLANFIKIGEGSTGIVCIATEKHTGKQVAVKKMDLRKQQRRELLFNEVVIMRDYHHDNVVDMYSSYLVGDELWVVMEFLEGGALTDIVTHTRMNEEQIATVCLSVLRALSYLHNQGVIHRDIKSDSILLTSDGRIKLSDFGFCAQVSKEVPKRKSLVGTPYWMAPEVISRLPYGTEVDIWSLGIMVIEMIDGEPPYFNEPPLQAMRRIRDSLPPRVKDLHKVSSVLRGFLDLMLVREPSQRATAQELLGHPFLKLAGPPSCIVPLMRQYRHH
Assay [19] has the same target. As to conditions: at 1 µM.
Assay [20] deals with Serine/threonine-protein kinase PAK 6 (Homo sapiens) (UniProt Q9NQU5). To be noted: at 0.1 µM.
Chain of Serine/threonine-protein kinase PAK 6 (Homo sapiens) (Q9NQU5 whole entry, looked up): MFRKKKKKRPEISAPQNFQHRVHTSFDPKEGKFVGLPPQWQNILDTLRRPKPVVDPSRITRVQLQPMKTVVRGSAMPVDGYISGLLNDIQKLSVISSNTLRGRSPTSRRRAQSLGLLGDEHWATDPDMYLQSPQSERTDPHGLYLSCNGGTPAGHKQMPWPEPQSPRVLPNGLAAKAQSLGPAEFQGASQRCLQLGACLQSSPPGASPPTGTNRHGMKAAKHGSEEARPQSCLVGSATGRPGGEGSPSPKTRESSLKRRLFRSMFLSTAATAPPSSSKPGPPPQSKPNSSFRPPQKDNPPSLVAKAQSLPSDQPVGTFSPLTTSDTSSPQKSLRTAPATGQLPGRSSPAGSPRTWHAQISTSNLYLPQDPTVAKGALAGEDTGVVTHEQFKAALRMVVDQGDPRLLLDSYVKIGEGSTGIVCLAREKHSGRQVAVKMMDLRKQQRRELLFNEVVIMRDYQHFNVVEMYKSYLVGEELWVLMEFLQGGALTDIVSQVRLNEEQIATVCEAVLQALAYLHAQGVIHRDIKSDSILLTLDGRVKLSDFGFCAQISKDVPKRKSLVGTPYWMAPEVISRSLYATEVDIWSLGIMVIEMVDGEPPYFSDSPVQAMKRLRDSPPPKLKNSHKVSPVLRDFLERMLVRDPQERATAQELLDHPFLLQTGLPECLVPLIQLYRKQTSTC

Chain of Serine/threonine-protein kinase PAK 2 (Homo sapiens) (Q13177 whole entry): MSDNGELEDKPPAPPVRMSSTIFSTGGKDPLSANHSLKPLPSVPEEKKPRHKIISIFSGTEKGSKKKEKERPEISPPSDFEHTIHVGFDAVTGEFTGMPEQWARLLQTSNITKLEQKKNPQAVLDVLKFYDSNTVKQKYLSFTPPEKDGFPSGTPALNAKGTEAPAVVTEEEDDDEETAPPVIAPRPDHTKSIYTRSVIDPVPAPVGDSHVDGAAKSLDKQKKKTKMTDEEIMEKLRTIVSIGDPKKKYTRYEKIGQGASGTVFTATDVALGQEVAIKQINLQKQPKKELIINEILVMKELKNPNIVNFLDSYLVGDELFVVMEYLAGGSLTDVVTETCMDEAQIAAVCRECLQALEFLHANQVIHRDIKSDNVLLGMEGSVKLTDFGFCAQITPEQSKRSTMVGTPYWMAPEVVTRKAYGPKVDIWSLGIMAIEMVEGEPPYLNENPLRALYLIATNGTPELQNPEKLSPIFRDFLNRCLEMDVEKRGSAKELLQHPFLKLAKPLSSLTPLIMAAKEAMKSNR
Chain of Dual specificity mitogen-activated protein kinase kinase 1 (Homo sapiens) (Q02750 whole entry): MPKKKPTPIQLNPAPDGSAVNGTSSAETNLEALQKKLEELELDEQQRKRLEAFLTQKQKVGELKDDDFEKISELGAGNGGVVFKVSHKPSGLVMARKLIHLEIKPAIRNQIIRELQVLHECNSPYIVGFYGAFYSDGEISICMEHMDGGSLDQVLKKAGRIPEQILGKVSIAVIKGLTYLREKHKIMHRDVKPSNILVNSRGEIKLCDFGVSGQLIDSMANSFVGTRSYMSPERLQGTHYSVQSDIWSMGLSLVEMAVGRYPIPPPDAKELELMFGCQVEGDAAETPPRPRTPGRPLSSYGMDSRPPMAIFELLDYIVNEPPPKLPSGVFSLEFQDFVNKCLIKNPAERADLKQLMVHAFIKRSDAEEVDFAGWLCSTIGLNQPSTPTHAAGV
Chain of Serine/threonine-protein kinase 26 (Homo sapiens) (Q9P289 2-416 limits assumed): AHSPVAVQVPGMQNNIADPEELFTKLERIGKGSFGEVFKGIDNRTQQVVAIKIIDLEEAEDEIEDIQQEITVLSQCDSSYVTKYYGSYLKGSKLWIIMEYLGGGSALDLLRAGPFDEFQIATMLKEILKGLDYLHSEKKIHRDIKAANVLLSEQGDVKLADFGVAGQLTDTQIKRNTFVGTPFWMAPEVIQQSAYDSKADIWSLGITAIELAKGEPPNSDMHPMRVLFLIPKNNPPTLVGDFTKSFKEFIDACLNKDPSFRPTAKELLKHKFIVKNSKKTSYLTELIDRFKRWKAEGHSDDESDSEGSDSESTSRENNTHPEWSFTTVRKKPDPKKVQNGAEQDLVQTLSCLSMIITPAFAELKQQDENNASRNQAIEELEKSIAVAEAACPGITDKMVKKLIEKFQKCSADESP
Chain of Mitogen-activated protein kinase kinase kinase kinase 4 (Homo sapiens) (O95819 2-1239 limits assumed): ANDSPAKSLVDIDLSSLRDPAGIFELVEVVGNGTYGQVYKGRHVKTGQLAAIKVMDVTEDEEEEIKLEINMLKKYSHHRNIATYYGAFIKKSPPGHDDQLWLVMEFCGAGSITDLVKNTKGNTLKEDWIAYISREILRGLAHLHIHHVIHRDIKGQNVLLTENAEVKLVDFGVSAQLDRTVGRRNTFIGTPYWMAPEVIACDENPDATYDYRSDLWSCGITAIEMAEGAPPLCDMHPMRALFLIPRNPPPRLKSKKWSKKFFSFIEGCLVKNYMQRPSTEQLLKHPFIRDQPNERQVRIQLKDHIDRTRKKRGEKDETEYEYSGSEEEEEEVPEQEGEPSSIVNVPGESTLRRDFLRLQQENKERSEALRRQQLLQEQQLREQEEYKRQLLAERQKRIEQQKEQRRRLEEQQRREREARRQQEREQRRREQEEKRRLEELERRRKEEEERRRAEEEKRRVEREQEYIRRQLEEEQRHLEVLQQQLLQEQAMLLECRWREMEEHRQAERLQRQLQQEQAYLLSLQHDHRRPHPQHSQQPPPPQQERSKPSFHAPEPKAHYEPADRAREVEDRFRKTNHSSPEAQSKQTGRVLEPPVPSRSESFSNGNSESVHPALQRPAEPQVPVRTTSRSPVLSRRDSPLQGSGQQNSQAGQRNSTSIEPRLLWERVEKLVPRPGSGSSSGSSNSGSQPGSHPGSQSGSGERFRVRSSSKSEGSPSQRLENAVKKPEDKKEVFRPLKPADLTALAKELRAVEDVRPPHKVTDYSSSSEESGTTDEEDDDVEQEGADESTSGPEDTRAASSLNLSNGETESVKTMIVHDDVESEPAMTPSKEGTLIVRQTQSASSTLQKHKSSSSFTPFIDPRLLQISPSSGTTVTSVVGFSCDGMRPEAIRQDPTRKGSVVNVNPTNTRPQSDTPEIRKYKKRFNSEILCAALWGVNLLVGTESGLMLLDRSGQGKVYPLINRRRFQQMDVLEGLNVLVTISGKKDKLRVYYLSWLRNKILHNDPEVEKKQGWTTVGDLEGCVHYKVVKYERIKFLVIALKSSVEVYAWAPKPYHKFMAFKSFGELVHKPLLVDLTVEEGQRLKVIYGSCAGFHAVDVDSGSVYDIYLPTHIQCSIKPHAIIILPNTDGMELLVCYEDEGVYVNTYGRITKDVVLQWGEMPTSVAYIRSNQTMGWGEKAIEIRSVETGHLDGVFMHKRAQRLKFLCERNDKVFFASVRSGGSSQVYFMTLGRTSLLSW

In the case of `O=C(O[C@H]1CN[C@H](C#Cc2cc3ncnc(Nc4ccc(Cc5ccccc5)cc4)c3s2)C1)N1CCOCC1`, the inhibition (in general, the drop in the measured response relative to a control, in per cent) was -0.81% in assay [1]; 1.32% in assay [2]; 1.73% in assay [3]; 3.34% in [4]; 1.04% in assay [5]; 1.14% in assay [6]. The inhibition in [7] was 3.13%; in [8], 3.94%; in assay [9] it was 3.64%; in assay [10], -0.29%; in [11], -0.68%; in assay [12], 0.1%. Further, the inhibition in [13] came to 2.79%; in assay [14] it was 0.85%; in assay [15] it was 0.99%; in assay [16] it was 3.06%; in assay [17], 2.95%; in assay [18] it was 0.53%. Moreover, the inhibition in assay [19] is 0.17%; in assay [20] it was -2.8%.
On to `c1ccc(-c2nc3n(c2-c2ccc4c(c2)OCO4)CCC3)nc1`, for which the inhibition worked out at 6.59% in assay [1]; 1.98% in assay [2]; 1.68% in assay [3]; 3.49% in assay [4]; 6.24% in assay [5]; 0.85% in assay [6]. Moreover, the inhibition was 1.63% in assay [7]; 1.29% in assay [8]; 1.9% in [9]; 0.34% in assay [10]; -1.91% in assay [11]; 3.44% in assay [12]. Besides, the inhibition was 6.33% in assay [13]; -0.09% in assay [14]; -0.63% in assay [15]; 1.57% in assay [16]; 2.08% in assay [17]; 3.16% in assay [18]. The inhibition in [19] is -0.63%; in [20], 4.69%.
`COC(=O)Nc1nc2ccc(S(=O)(=O)c3ccc(NC(=O)Nc4cc(C(F)(F)F)ccc4F)cc3)cc2[nH]1`: the inhibition in assay [1] was 6.09%; in [2], 2.83%; in assay [3], 2.72%; in assay [4], 5.17%; in assay [5], 8.15%; in assay [6], 3.71%. The inhibition in assay [7] is 4.43%; in [8], 4%; in [9], 3.06%; in assay [10], 0.89%; in assay [11], -2.57%; in [12], 5.36%. Further, the inhibition was 4.48% in [13]; 2.17% in assay [14]; 1.9% in assay [15]; 2.62% in assay [16]; 3.11% in assay [17]; -4.37% in [18]. The values for the inhibition in assay [19] and in [20] were -3.51% and -3.27%, respectively.
`Nc1ncc(-c2cccc(S(N)(=O)=O)c2)c2scc(-c3ccc(F)c(Cl)c3)c12`: the inhibition came to 92.6% in [1]; 3.89% in assay [2]; 6.87% in assay [3]; 70.9% in assay [4]; 91.6% in assay [5]; 4.66% in assay [6]. Besides, the inhibition in assay [7] is 6.44%; in [8], 7.02%; in assay [9], 6.15%; in [10], -0.08%; in [11], 2.44%; in assay [12] it was 3.95%. Besides, the inhibition was 5.65% in assay [13]; 3.24% in assay [14]; 1.78% in assay [15]; 5.21% in assay [16]; 3.51% in assay [17]; 4.11% in [18]. Also, the inhibition in [19] is 3.74%; in assay [20] it was -2.3%.
Regarding `CCN1CCC(CC(=O)Nc2n[nH]c3nnc(-c4cccc(F)c4F)cc23)CC1`, the inhibition in [1] was determined as 3.87%; in assay [2], 2.23%; in assay [3], 2.45%; in assay [4], 3.67%; in assay [5] it was 4.07%; in [6] it was 2.83%. For the same compound, the inhibition worked out at 6.13% in [7]; 3.62% in [8]; 5.19% in [9]; 0.66% in assay [10]; 1.9% in assay [11]; 3.95% in assay [12]. Also, the inhibition in assay [13] is 4.17%; in [14] it was 2.09%; in assay [15], 0.33%; in assay [16], 3.91%; in assay [17] it was 1.02%; in assay [18], 2%. For the same compound, the inhibition in [19] came to 0.92%; in assay [20], 4.45%.
As for `CNC(=O)c1cc(-c2ccc(F)cc2)cc(-c2ccc(S(=O)(=O)N3CCCC3)cc2)c1N`, the inhibition in [1] turned out to be 7.55%; in assay [2], 2.79%; in [3] it was 4.52%; in [4] it was 4.69%; in assay [5], 5.6%; in assay [6] it was 0.78%. Also, the inhibition in assay [7] is 1.31%; in assay [8], 0.82%; in assay [9] it was 1.3%; in assay [10] it was -0.65%; in [11] it was -1.61%; in [12], 3.68%. The inhibition in assay [13] turned out to be 9.51%; in [14], 1.46%; in assay [15], 0.63%; in assay [16], 3.43%; in assay [17], 5.29%; in assay [18] it was 2.26%. Further, the inhibition was 3.67% in assay [19] and -9.04% in assay [20].
